In PubChem BioAssay (EPA / NIEHS):
“And” between values parts separate entries of the source, which are not always exact repeats. Equal entries are not always repeated. Where a structure was tested more than once in an assay, its records may differ in their call. The source made the active and inactive calls. Rule for the calls: active = hit-call score of the fitted dose curve at least 0.9, where 1 is the maximum; inactive = score below 0.9.

test: ATG_AP_1_CIS: Attagene CIS-FACTORIAL HepG2 Assay for human Activator Protein 1 (AP-1) (AID 2282931); details: HepG2 Attagene cis-factorial AP-1 reporter mRNA; actives raise or lower the signal
Description: ATG_CIS is a cell-based, multiplexed-readout assay that uses HepG2, a human liver cell line, with measurements taken at 24 hours after chemical dosing in a 24-well plate.ATG_AP_1_CIS is one of 52 assay component(s) measured or calculated from the ATG_CIS assay. It is designed to make measurements of mRNA induction, a form of inducible reporter, as detected with fluorescence intensity signals by Reverse transcription polymerase chain reaction (RT-PCR) and Capillary electrophoresis technology.Data from the assay component ATG_AP_1_CIS was analyzed into 1 assay endpoint. This assay endpoint, ATG_AP_1_CIS, was analyzed with bidirectional fitting relative to DMSO as the negative control and baseline of activity. Using a type of inducible reporter, measures of mRNA for gain or loss-of-signal activity can be used to understand the reporter gene at the transcription factor-level as they relate to the gene FOS and JUN. Furthermore, this assay endpoint can be referred to as a primary readout, because this assay has produced multiple assay endpoints where this one serves a reporter gene function. To generalize the intended target to other relatable targets, this assay endpoint is annotated to the dna binding intended target family, where the subfamily is basic leucine zipper.
Human liver HepG2 cells are transiently transfected with multiple reporter transcription units (MRTUs) in 6-well plates using FuGene 6 reagent (Roche; 3 ml FuGene/1 mg DNA). The MRTU constructs are regulated by a cis-regulating element (promoter). […] A major difference between the CIS and TRANS system is that in CIS activities of endogenous TFs are measured, whereas the TRANS assay evaluates changes in activities of exogenous, chimeric NR-Gal4 proteins. […] At the end of 24 hour incubation, total RNA was isolated using TriZol reagent (Invitrogen). The isolated RNA is then reverse-transcribed using oligo(dT) primer and Mo-MLV reverse transcriptase (Invitrogen) with DNAse I (Ambion) treatment for 30 min. The one-tenth of the produced cDNA was amplified by PCR using Taq DNA polymerase (Invitrogen) and two reporter sequence-specific primers. The PCR products were fluorescently labeled by primer extension with 6-arboxyfluorescein (6-FAM) 5'-labeled reporter sequence-specific primer (2 min at 95 C, 20 s at 68 C and 10 min at 72 C) and these products were digested with 5U of HpaI (New England Biolabs) for 2h at 37 C. The fragments were purified using Qiaquick PCR columns (Qiagen), analyzed on an ABI 3130xL genetic analyzer (Applied Biosystems) with peak positions identified by using a set of X-rhodamine (ROX)-labeled MapMarker1000 molecular weight standards (BioVentures). The raw capillary electrophoresis data was processed using Attagraph software (Attagene).

Structure (SMILES) | AC50 | outcome
CC(c1ccc(O)cc1)(c1ccc(O)cc1)c1ccc(O)cc1 | 17.9 µM (active) | –
Clc1ccc(Cl)cc1 | – | inactive
CCCCCCOC(=O)c1ccccc1C(=O)OCCCCCC | 45.3 µM (active) | –
C[C@]12CCC(=O)C=C1CC[C@@H]1[C@@H]2CC[C@@]2(C)[C@H]1CC[C@]2(C)O | 114 µM (active) | inactive
CCCCCCCCOC(=O)c1ccccc1C(=O)OCCCCCCCC | – | inactive
Cc1ccc(O)c(C)c1 | – | inactive
CCC(C)(CC)c1cc(NC(=O)c2c(OC)cccc2OC)on1 | – | inactive
Oc1ccc(Cl)cc1Cl | – | inactive
Oc1c(Cl)c(Cl)c(Cl)c(Cl)c1Cl | 13.7 µM (active) and 3.6 µM (active) | inactive
CN(C)CCO | – | inactive
Cc1cc2c3c(c1)C(c1ccccc1)=N[C@@H](NC(=O)c1ccncc1)C(=O)N3CC2 | – | inactive
O=C(O)C(F)(F)C(F)(F)C(F)(F)C(F)(F)C(F)(F)F | – | inactive
c1cc2ccc3cccc4ccc(c1)c2c34 | – | inactive
Oc1ccc(C(c2ccc(O)cc2)(C(F)(F)F)C(F)(F)F)cc1 | 11.1 µM (active) [middle of 4 runs] | –
N#Cc1ccc(N(CC(N)=O)CC(F)(F)F)cc1C(F)(F)F | – | inactive
Nn1cnnc1 | – | inactive
CC(C)C(=O)OCC(C)(C)C(OC(=O)C(C)C)C(C)C (stereo not given) | – | inactive
Cc1ccccc1[N+](=O)[O-] | – | inactive

Structure (SMILES) | AC50 | outcome
ClC(Cl)=C(c1ccc(Cl)cc1)c1ccc(Cl)cc1 | 100 µM (active) and 64.2 µM (active) and 73.8 µM (active) | –
COc1ccc(O)c(C(C)(C)C)c1 | 55.5 µM (active) | –
Clc1ccc(C(Cl)(Cl)Cl)cc1 | – | inactive
CC(C)(O)C(=O)Nc1ccc([N+](=O)[O-])c(C(F)(F)F)c1 | – | inactive
Cc1ccccc1O | 140 µM (active) | –
CC1=C2C[C@H]3[C@@H](CC=C4C[C@@H](O)CC[C@@]43C)[C@@H]2CC[C@]12O[C@@H]1C[C@H](C)CN[C@H]1[C@H]2C | – | inactive
CCC(=O)O[C@H]1CC[C@H]2[C@@H]3CCC4=CC(=O)CC[C@]4(C)[C@H]3CC[C@]12C | – | inactive
ClC1=C(Cl)[C@]2(Cl)[C@@H]3[C@H]4C[C@H]([C@@H]5O[C@H]45)[C@@H]3[C@@]1(Cl)C2(Cl)Cl | – | inactive
ClC1=C(Cl)[C@]2(Cl)[C@@H]3[C@@H]4C[C@@H]([C@H]5O[C@@H]45)[C@@H]3[C@@]1(Cl)C2(Cl)Cl | – | inactive
Nc1ccc(-c2ccc(N)cc2)cc1 | – | inactive
O=C(N[C@H]1CN2CCC1CC2)c1cc2ccoc2cn1 | – | inactive
O=S(=O)(O)C(F)(F)C(F)(F)C(F)(F)C(F)(F)C(F)(F)C(F)(F)F | 117 µM (active) | inactive
Cc1cc(O)ccc1Cl | – | inactive
CCC(C)(c1ccc(O)cc1)c1ccc(O)cc1 | 59.3 µM (active) and 33.4 µM (active) and 15.6 µM (active) | inactive
Clc1ccc(C(c2ccccc2Cl)C(Cl)(Cl)Cl)cc1 (stereo not given) | 40.4 µM (active) [middle of 4 runs] | –
CCCCCCCCCC[N+](C)(C)CCCCCCCCCC | 192 µM (active) | –
CCNc1nc(NC(C)C)nc(SC)n1 | – | inactive
O=S(=O)(O)C(F)(F)C(F)(F)C(F)(F)C(F)(F)F | – | inactive
